# Test results as given in PubChem BioAssay.
# A number with no mark means an inactive call. For part of these data: Results with a measured potency or affinity are listed apart. Activity calls are given as the source filed them.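 The calls were made as follows, unless noted: active = compound raising the membrane signal above positive-control mean plus 3 SD in both repeats, and a primary screen hit; inactive = the rest.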
# Assays:
# [1] = tested on: TRPC4 beta (transient receptor potential cation channel C4), mouse; assay: TRPC4 cation channel opening, retest – cell-based, Fluo4 calcium, HEK293 TRPC4beta/mu-opioid, duplicates, 10 µM, confirmation (AID 2426;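 active = fluorescence ratio normalized to control raised more than 50% in primary screen plus both repeat runs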;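 as to activation: percent rise of integrated ratio over buffer wells lacking compound which define 0%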); conditions: Fluo4 calcium fluorescence, at 10 µM; stronger effect = higher value
# [2] = tested on: transient receptor potential cation channel C4 beta (TRPC4), mouse; assay: TRPC4 cation channel opening, second retest – cell-based, second round, Fluo4, HEK293 TRPC4beta/mu-opioid, 1 µM, confirmation (AID 2461;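 active = primary screen active and over 50% activation in each of two duplicate runs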;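 as to activation: 0% = wells without test compound as baseline of integrated fluorescence ratio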); conditions: Fluo4 calcium fluorescence, at 1 µM; stronger effect = higher value
# [3] = tested on: TRPC4 (transient receptor potential cation channel C4 beta), mouse; assay: potentiation of DAMGO EC20 TRPC4 response – cell-based, second round, Fluo-4, HEK293 TRPC4beta/mu-opioid, 1 µM, confirmation (AID 2554;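 active = primary screen hit whose fluorescence ratio, in both repeats, exceeds the weak agonist control mean by 3 SD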); conditions: DAMGO EC20, Fluo-4 calcium flux, at 1 µM; stronger effect = higher value
# [4] = tested on: TRPC4 beta (transient receptor potential cation channel C4), mouse; assay: potentiation of DAMGO EC20 TRPC4 response – cell-based, Fluo-4, HEK293 TRPC4beta/mu-opioid, confirmation (AID 2555;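 active = primary screen hit whose calcium fluorescence ratio, in both repeats, exceeds the weak agonist control mean by 3 SD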); conditions: DAMGO EC20, Fluo-4 calcium flux, at 10 µM; stronger effect = higher value
# [5] = biological target: Short transient receptor potential channel 4 (Mus musculus) (UniProt Q9QUQ5); assay: blockers of DAMGO-evoked TRPC4 calcium flux – cell-based, Fluo4, HEK293 TRPC4beta/mu-opioid, confirmation (AID 2636;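 active = calcium signal cut by more than 3 SD below the full-agonist control yet still positive, in both repeats and the earlier primary screen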); conditions: at 10 µM; stronger effect = higher value
# Sequence of Short transient receptor potential channel 4 (Mus musculus) (Q9QUQ5 whole entry, looked up): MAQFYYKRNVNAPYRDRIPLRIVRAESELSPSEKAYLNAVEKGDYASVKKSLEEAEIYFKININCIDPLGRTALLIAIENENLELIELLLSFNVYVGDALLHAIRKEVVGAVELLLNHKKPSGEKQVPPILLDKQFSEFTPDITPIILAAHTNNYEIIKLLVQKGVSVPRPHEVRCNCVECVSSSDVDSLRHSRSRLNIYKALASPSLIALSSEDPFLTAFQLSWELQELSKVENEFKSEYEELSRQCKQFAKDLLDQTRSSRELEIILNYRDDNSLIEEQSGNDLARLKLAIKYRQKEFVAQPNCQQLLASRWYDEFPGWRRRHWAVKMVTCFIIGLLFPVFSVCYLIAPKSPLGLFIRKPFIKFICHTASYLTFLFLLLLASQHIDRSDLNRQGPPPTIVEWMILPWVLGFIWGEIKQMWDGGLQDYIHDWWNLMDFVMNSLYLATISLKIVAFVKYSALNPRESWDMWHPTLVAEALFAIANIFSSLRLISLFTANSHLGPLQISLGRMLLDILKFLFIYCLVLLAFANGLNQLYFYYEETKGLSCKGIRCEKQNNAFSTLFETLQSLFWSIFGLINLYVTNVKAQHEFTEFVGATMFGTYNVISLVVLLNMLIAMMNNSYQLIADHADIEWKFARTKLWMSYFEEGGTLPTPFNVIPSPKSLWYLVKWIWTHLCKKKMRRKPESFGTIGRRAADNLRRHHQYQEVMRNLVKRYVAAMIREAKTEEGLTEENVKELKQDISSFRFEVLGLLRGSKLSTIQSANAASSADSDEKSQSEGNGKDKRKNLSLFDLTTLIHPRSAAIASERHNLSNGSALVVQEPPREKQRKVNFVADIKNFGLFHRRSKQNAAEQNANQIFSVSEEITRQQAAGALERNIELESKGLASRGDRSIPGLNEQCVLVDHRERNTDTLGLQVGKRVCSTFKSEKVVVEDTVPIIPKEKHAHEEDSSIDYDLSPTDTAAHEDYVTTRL
# [6] = biological target: Short transient receptor potential channel 4 (Mus musculus) (UniProt Q9QUQ5); assay: blockers of DAMGO-evoked TRPC4 calcium flux – cell-based, second round, Fluo4, HEK293 TRPC4beta/mu-opioid, 1 µM, confirmation (AID 2637;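 active = calcium signal ratio cut to more than 3 SD under the fully stimulated control mean yet still positive, in both repeats and the primary screen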;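 as to inhibition: percent of integrated ratio relative to wells lacking test compound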); conditions: at 1 µM; stronger effect = higher value
# [7] = biological target: Short transient receptor potential channel 4 (Mus musculus) (UniProt Q9QUQ5); assay: potentiation of DAMGO-evoked TRPC4 calcium signal – cell-based, HEK293 TRPC4/mu-opioid, Fluo-4 calcium, EC20 DAMGO, dose response (AID 434941;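 active = earlier screen potentiator hit that boosts the TRPC4 ion channel at some dose, with a dose response; inactive = no potentiation, no dose response, or not a prior hit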;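 also: calcium entry triggered by an EC20 dose of DAMGO at the co-expressed mu-opioid receptor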)
# [8] = biological target: Short transient receptor potential channel 6 (Mus musculus) (UniProt Q61143); assay: TRPC6 blockade by TRPC4 inhibitor hits – cell-based, HEK293, membrane potential dye, duplicate, selectivity assay for TRPC4 inhibitor project, confirmation (AID 434948;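 active = active in primary screen and both duplicates, each dropping signal beyond three positive-control SD with fluorescence still positive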); conditions: HEK293 TRPC6, membrane potential dye fluorescence, at 10 µM, stimulated with maximal-effect acetylcholine; stronger effect = higher value
# Sequence of Short transient receptor potential channel 6 (Mus musculus) (Q61143 whole entry, looked up): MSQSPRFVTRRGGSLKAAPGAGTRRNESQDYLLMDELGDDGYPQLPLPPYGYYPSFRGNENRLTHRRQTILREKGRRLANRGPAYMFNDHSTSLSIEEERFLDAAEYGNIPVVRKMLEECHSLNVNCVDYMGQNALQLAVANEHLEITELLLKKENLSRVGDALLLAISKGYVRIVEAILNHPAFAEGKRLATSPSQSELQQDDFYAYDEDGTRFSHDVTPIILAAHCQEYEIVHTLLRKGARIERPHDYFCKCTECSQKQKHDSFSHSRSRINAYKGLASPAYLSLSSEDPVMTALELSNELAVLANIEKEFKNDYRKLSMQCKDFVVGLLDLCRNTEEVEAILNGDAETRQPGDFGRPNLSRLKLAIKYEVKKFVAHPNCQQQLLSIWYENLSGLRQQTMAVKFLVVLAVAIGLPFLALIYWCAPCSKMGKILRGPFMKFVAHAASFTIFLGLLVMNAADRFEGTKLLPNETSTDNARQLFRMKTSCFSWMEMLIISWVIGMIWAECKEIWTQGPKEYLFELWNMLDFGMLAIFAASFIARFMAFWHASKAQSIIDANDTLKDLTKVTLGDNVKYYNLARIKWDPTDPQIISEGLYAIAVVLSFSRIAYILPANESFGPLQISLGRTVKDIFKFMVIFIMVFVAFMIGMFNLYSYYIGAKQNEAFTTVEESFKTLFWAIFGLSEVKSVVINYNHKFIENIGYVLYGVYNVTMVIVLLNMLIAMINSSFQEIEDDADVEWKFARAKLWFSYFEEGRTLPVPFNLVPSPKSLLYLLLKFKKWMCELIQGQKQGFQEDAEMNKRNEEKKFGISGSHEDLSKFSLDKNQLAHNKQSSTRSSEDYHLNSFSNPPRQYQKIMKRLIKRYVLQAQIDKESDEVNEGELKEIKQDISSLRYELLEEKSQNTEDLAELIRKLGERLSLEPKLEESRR
# [9] = biological target: Short transient receptor potential channel 6 (Mus musculus) (UniProt Q61143); assay: TRPC6 opening by TRPC4 activator hits – cell-based, HEK293, membrane potential dye, duplicate, selectivity assay for TRPC4 activator project, confirmation (AID 434950;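 active = membrane potential signal rise above negative control mean plus 3 SD in both duplicates, also active in the earlier TRPC4 screen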;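 as to activation: 0% = buffer only wells and 100% = acetylcholine maximal-effect wells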); conditions: HEK293 TRPC6, membrane potential fluorescence, at 10 µM; activation: stronger effect = higher value; outcome: activation
# [10] = biological target: Short transient receptor potential channel 6 (Mus musculus) (UniProt Q61143); assay: positive modulators of mouse TRPC6 channel – HEK293 cells, membrane potential dye, duplicate, selectivity assay for TRPC4 potentiator project, confirmation (AID 434952); conditions: HEK293 TRPC6, membrane potential dye fluorescence, at 10 µM, maximal acetylcholine added after compound; stronger effect = higher value
# [11] = biological target: Short transient receptor potential channel 4 (Mus musculus) (UniProt Q9QUQ5); assay: calcium flux activators in TRPC4/5HT1a cells, counter-screen for TRPC4 activator project, cell-based, second counter screen, HEK293 TRPC4/5HT1a, Fluo-4 (AID 434977;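 active = calcium signal rise above buffer-control mean plus 5 SD in both duplicates, and also a hit in the primary screen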;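 as to activation: plate controls were assay buffer for no effect and maximal serotonin response for full effect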); conditions: Fluo-4 calcium flux, at 10 µM; stronger effect = higher value
# [12] = serotonin-gated TRPC4 signal block – cell-based, second counter screen, HEK293 TRPC4/5HT1a, Fluo-4, counter-screen for TRPC4 inhibitor project, confirmation (AID 434978;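 active = primary screen active whose calcium signal fell more than 3 SD beyond the full-serotonin control mean in both duplicate plates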;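 as to outcome: serotonin given first at submaximal then at maximal dose after compound preincubation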); conditions: Fluo-4 calcium flux, at 10 µM, serotonin added to trigger calcium flux; stronger effect = higher value
# [13] = tested on: TRPC4 (mouse), co-expressed with 5HT1a in HEK293; assay: enhancement of serotonin-evoked TRPC4 response – cell-based, second counter screen, HEK293 TRPC4/5HT1a, Fluo-4, counter-screen for TRPC4 potentiator project, confirmation (AID 434979;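 active = signal rise over 3 SD above mean of control wells given weak agonist, in both repeats and first screen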); conditions: Fluo-4 calcium flux, at 10 µM, serotonin added at its EC20 dose; stronger effect = higher value
# [14] = nonspecific calcium rise without TRPC4 – cell-based, HEK293 mu-opioid receptor line, counter-screen for TRPC4 activator project, confirmation (AID 449723;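 active = hit in primary screen, with calcium signal over 5 SD above buffer well mean in both duplicates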;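 also: counter screen cells carry the mu-opioid receptor alone and lack TRPC4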); conditions: HEK293 mu-opioid cells, Fluo-4 calcium fluorescence, at 10 µM; stronger effect = higher value
# [15] = nonspecific potentiation of DAMGO calcium response – cell-based, HEK293 mu-opioid receptor line, counter-screen for TRPC4 allosteric potentiator project, confirmation (AID 449724;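 active = calcium signal rise more than 3 SD above the low-dose agonist control mean, in both duplicate plates and the primary screen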); conditions: HEK293 mu-opioid receptor cells, Fluo-4 calcium flux, at 10 µM, compound added before EC20 DAMGO stimulus; stronger effect = higher value
smiles,measurement,setting,value
COc1cccc(-c2nn(-c3ccccc3)cc2CN(C)C(C)c2ccncn2)c1 (stereo not given),outcome,[1],inactive
same,outcome,[2],inactive
same,outcome,[3],inactive
same,outcome,[4],inactive
same,inhibition,[5],93% (active)
same,outcome,[6],inactive
same,outcome,[7],inactive
same,outcome,[8],inactive
same,activation,[9],41% (active)
same,outcome,[10],inactive
same,outcome,[11],inactive
same,outcome,[12],inactive
same,outcome,[13],inactive
same,outcome,[14],inactive
same,outcome,[15],inactive
Cc1ccccc1C(=O)Nc1c(C(=O)N(CCN(C)C)Cc2ccco2)oc2ccccc12,activation,[1],84% (active)
same,outcome,[2],inactive
same,outcome,[3],inactive
same,outcome,[4],inactive
same,outcome,[5],inactive
same,outcome,[6],inactive
same,outcome,[7],inactive
same,outcome,[8],inactive
same,activation,[9],33.5% (active)
same,outcome,[10],inactive
same,outcome,[11],inactive
same,outcome,[12],inactive
same,outcome,[13],inactive
same,outcome,[14],inactive
same,outcome,[15],inactive
COc1ccc(CCN(C)CCN2C(=O)c3ccccc3C2=O)cc1OC,activation,[1],252% (active)
same,activation,[2],103% (active)
same,outcome,[3],inactive
same,outcome,[4],inactive
same,outcome,[5],inactive
same,inhibition,[6],43% (active)
same,outcome,[7],inactive
same,outcome,[8],inactive
same,outcome,[9],inactive
same,outcome,[10],inactive
same,activation,[11],96.5% (active)
same,inhibition,[12],1.2% (active)
same,outcome,[13],inactive
same,outcome,[14],inactive
same,outcome,[15],inactive
CCNC(=S)N1CCC(C(O)(c2ccccc2)c2ccccc2)CC1,activation,[1],117% (active)
same,outcome,[2],inactive
same,outcome,[3],inactive
same,outcome,[4],inactive
same,inhibition,[5],96% (active)
same,outcome,[6],inactive
same,outcome,[7],inactive
same,outcome,[8],inactive
same,activation,[9],41.5% (active)
same,outcome,[10],inactive
same,outcome,[11],inactive
same,outcome,[12],inactive
same,outcome,[13],inactive
same,outcome,[14],inactive
same,outcome,[15],inactive
CCOC(=O)C1(CCc2ccccc2)CCN(Cc2ccc(O)cc2)CC1,outcome,[1],inactive
same,outcome,[2],inactive
same,outcome,[3],inactive
same,outcome,[4],inactive
same,inhibition,[5],88% (active)
same,outcome,[6],inactive
same,outcome,[7],inactive
same,outcome,[8],inactive
same,activation,[9],69% (active)
same,outcome,[10],inactive
same,outcome,[11],inactive
same,outcome,[12],inactive
same,outcome,[13],inactive
same,outcome,[14],inactive
same,outcome,[15],inactive
CCn1cc(CN2CCC(n3nccc3NC(=O)CCCc3ccccc3)CC2)cn1,outcome,[1],inactive
same,outcome,[2],inactive
same,outcome,[3],inactive
same,outcome,[4],inactive
same,inhibition,[5],95% (active)
same,inhibition,[6],58% (active)
same,outcome,[7],inactive
same,outcome,[8],inactive
same,activation,[9],36% (active)
same,outcome,[10],inactive
same,outcome,[11],inactive
same,outcome,[12],inactive
same,outcome,[13],inactive
same,outcome,[14],inactive
same,outcome,[15],inactive
COc1ccc2nc(NS(=O)(=O)c3ccc(NC(C)=O)cc3)sc2c1,outcome,[1],inactive
same,outcome,[2],inactive
same,outcome,[3],inactive
same,outcome,[4],inactive
same,inhibition,[5],73% (active)
same,outcome,[6],inactive
same,outcome,[7],inactive
same,outcome,[8],inactive
same,activation,[9],37.5% (active)
same,outcome,[10],inactive
same,outcome,[11],inactive
same,outcome,[12],inactive
same,outcome,[13],inactive
same,outcome,[14],inactive
same,outcome,[15],inactive
CN(C)CCN(C(=O)C1CCCCC1)c1nc2cc3c(cc2s1)OCO3,outcome,[1],inactive
same,outcome,[2],inactive
same,outcome,[3],inactive
same,outcome,[4],inactive
same,inhibition,[5],75% (active)
same,outcome,[6],inactive
same,outcome,[7],inactive
same,outcome,[8],inactive
same,outcome,[9],inactive
same,outcome,[10],inactive
same,outcome,[11],inactive
same,outcome,[12],inactive
same,outcome,[13],inactive
same,outcome,[14],inactive
same,outcome,[15],inactive
CCCCC(c1nnnn1CC1CCCO1)N1CCN(Cc2ccccc2)CC1 (stereo not given),outcome,[1],inactive
same,outcome,[2],inactive
same,outcome,[3],inactive
same,outcome,[4],inactive
same,inhibition,[5],84% (active)
same,outcome,[6],inactive
same,outcome,[7],inactive
same,outcome,[8],inactive
same,activation,[9],64.5% (active)
same,outcome,[10],inactive
same,outcome,[11],inactive
same,outcome,[12],inactive
same,outcome,[13],inactive
same,outcome,[14],inactive
same,outcome,[15],inactive
CN1C2C=C(N(CCc3c[nH]c4ccccc34)C(=O)c3ccc(Cl)cc3)CC1CC2 (stereo not given),activation,[1],130% (active)
same,outcome,[2],inactive
same,outcome,[3],inactive
same,outcome,[4],inactive
same,outcome,[5],inactive
same,inhibition,[6],80% (active)
same,outcome,[7],inactive
same,outcome,[8],inactive
same,outcome,[9],inactive
same,outcome,[10],inactive
same,outcome,[11],inactive
same,outcome,[12],inactive
same,outcome,[13],inactive
same,outcome,[14],inactive
same,outcome,[15],inactive
Cc1ccc2c(nc3s/c(=C\c4ccc(-c5ccccc5C(=O)O)o4)c(=O)n32)c1C,activation,[1],232% (active)
same,outcome,[2],inactive
same,outcome,[3],inactive
same,outcome,[4],inactive
same,outcome,[5],inactive
same,outcome,[6],inactive
same,outcome,[7],inactive
same,outcome,[8],inactive
same,activation,[9],805% (active)
same,outcome,[10],inactive
same,activation,[11],182% (active)
same,inhibition,[12],28.9% (active)
same,outcome,[13],inactive
same,activation,[14],203% (active)
same,outcome,[15],inactive
CCOC(=O)C1(CC2CC2)CCN(Cc2cn[nH]c2-c2ccccc2)CC1,outcome,[1],inactive
same,outcome,[2],inactive
same,outcome,[3],inactive
same,outcome,[4],inactive
same,inhibition,[5],97% (active)
same,inhibition,[6],47% (active)
same,outcome,[7],inactive
same,outcome,[8],inactive
same,activation,[9],91% (active)
same,outcome,[10],inactive
same,outcome,[11],inactive
same,inhibition,[12],35.9% (active)
same,outcome,[13],inactive
same,outcome,[14],inactive
same,outcome,[15],inactive
Cc1ccc(C2(O)CN(c3ccccc3)C3=[N+]2CCS3)cc1 (stereo not given),outcome,[1],inactive
same,outcome,[2],inactive
same,outcome,[3],inactive
same,outcome,[4],inactive
same,inhibition,[5],97% (active)
same,inhibition,[6],79% (active)
same,outcome,[7],inactive
same,outcome,[8],inactive
same,activation,[9],48% (active)
same,outcome,[10],inactive
same,outcome,[11],inactive
same,outcome,[12],inactive
same,outcome,[13],inactive
same,outcome,[14],inactive
same,outcome,[15],inactive
Cc1ccc(S(=O)(=O)Nc2cccc(C(=O)NCC(c3ccco3)N3CCCC3)c2)cc1F (stereo not given),activation,[1],58% (active)
same,outcome,[2],inactive
same,outcome,[3],inactive
same,outcome,[4],inactive
same,outcome,[5],inactive
same,inhibition,[6],67% (active)
same,outcome,[7],inactive
same,outcome,[8],inactive
same,activation,[9],31.5% (active)
same,outcome,[10],inactive
same,outcome,[11],inactive
same,outcome,[12],inactive
same,outcome,[13],inactive
same,outcome,[14],inactive
same,outcome,[15],inactive
